From PubChem BioAssay AID602393 (Broad Institute, 2012) come the findings set out here.

In all, about 350,000 compounds went through this assay and about 7,000 (2%) were called active. No stated cut-off is given here; in the data, active means activation above about 40%; inconclusive means no clear call, values can overlap the other calls; inactive means below that. For the sample, actives were picked, then their nearest neighbours and some compounds at random.

This assay is described as follows: raisers of Bmi1 knock-in reporter signal – mouse ES cells, Bmi1 luciferase knock-in, single point, esBAF inhibitor project, primary screen (AID 602393).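 Further: 0% = median of the plate's neutral control wells and 100% = double that signal; a rise in the Bmi1 reporter signal indicates esBAF inhibition.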 The settings on record: 24 h, at 12.5 µM, active compounds read high, 100% = twice the neutral-well signal.
For `CC1CCCC(C)N1C(=O)CN1CCN(c2nc(-c3ccc(F)cc3)cs2)CC1` (stereo not given), the reporter increase is 7.37% (inactive).
For `CCC(CC)c1nnc(NC(=O)C2=COCCO2)s1` the value was 53.6% (active); for `CC(=O)N1[C@@H]2Cn3c(ccc(C4=CCCC4)c3=O)[C@H]1[C@@H](C(=O)NC1CCC1)[C@@H]2CO`, 1.06% (inactive).
As for `CCOC(=O)c1cc(-c2sc(NC(=O)c3ccccc3)nc2C)n(Cc2ccccc2)n1`, the reporter increase is 56% (active).
Regarding `CCOc1ccc(C(=O)Nc2c3c(nn2-c2ccccc2)CS(=O)(=O)C3)cc1`, the reporter increase was -0.973% (inactive).
For `C[C@H]1CN([C@@H](C)CO)S(=O)(=O)c2ccc(-c3ccccc3)cc2O[C@H]1CN(C)C(=O)CC1CC1`, the reporter increase is -0.183% (inactive).
For `O=C(c1cc(COc2ccc(F)cc2F)on1)N1CCOCC1` the value was 61.9% (active).
As to `O=C(Cc1ccc(Cl)cc1)c1ccccc1`, the reporter increase was 61.9% (active).
Take `O=C(Nc1ccc(Oc2ccccc2)cc1)c1ccco1`: the reporter increase is 45.8% (active).
In the case of `CC(C)NC(=O)Nc1ccc2c(c1)C(=O)N([C@@H](C)CO)C[C@H](C)[C@@H](CN(C)S(C)(=O)=O)O2`, the reporter increase is -2.99% (inactive).
Regarding `Cc1noc(C)c1S(=O)(=O)N(C)C[C@H]1OCCCC[C@H](C)Oc2ccc(NS(=O)(=O)c3ccccc3)cc2C(=O)N([C@H](C)CO)C[C@@H]1C`, the reporter increase is -1.33% (inactive).
Under `COc1ccc(NC(=O)N(C)C[C@H]2Oc3ccc(NC(=O)Cc4cn(C)c5ccccc45)cc3CC(=O)N([C@@H](C)CO)C[C@H]2C)cc1` stands -1.83% (inactive); under `Cc1cc(Cl)c2oc(C(=O)N(C)C(C)c3ccccn3)c(C)c2c1` (stereo not given), 31.4% (inactive); under `NS(=O)(=O)c1ccc(N=Nc2c(O)[nH]c3ccc(Br)cc23)cc1`, -6.6% (inactive).
Under `c1ccc(-c2cc(-c3ccccc3)[nH]n2)cc1` stands 42.5% (active); under `C[C@H](CO)N1C[C@H](C)[C@@H](CN(C)S(=O)(=O)c2ccc(F)cc2)Oc2ccc(NC(=O)CCCCCC(=O)Nc3ccccc3N)cc2CC1=O`, 1.27% (inactive).
For `CC(=O)c1c(C)[nH]c(C(=O)COC(=O)c2cccs2)c1C` the value was 48.6% (active).
As for `O=S(=O)(Nc1ncnc2sccc12)c1cccc(F)c1`, the reporter increase is -8.41% (inactive).
For the molecule `O=S(=O)(NCC[C@H]1CC[C@@H](NS(=O)(=O)c2cccc(Cl)c2)[C@@H](CO)O1)c1cccc(F)c1`, the reporter increase is 8.34% (inactive).
For `c1ccc(-c2csc(N3CCc4ccccc4C3)n2)cc1` the value was 21.9% (inactive); for `Cc1cc(C)nc(NC(=O)Nc2ccccc2C(F)(F)F)n1`, -6.57% (inactive).
Turning to `COCCCNC(=O)c1ccc(-c2c(C)noc2C)c2ccoc12`, the reporter increase is 78.5% (active).
Under `C[C@H](CO)N1C[C@H](C)[C@H](CN(C)C(=O)c2ccncc2)Oc2cc(C#CC3(O)CCCC3)ccc2S1(=O)=O` stands 2.01% (inactive); under `COc1cc(/C=N/N2CCN(c3ccccc3)CC2)ccc1OC(C)=O`, 7.78% (inactive).
Under `CCC(=O)N[C@H]1CC[C@@H](CC(=O)NCc2cc(F)cc(F)c2)O[C@@H]1CO` stands 0.353% (inactive); under `O=C(Nc1cccc2ccccc12)c1[nH]c(-c2ccccc2)c2c1C(=O)N(C1CC1)C2=O`, -8.26% (inactive); under `C[C@@H]1CN([C@@H](C)CO)C(=O)c2cc(NC(=O)C3CCCCC3)ccc2O[C@@H](C)CCCCO[C@H]1CN(C)C(=O)Nc1ccc2c(c1)OCO2`, 7.74% (inactive).
For `Cc1cccc(N2O[C@H]3C=CC2CCCC3)n1` the value was 56.9% (active).
In the case of `C[C@H](CO)N1C[C@H](C)[C@@H](CN(C)Cc2ccncc2)Oc2ccc(NS(=O)(=O)c3ccc(Cl)cc3)cc2CC1=O`, the reporter increase was 4.09% (inactive).
With `CN1CCN(C(=O)C[C@H]2C[C@H]3c4cc(NC(=O)C5CCC5)ccc4O[C@H]3[C@H](CO)O2)CC1`, the reporter increase is 1.39% (inactive).
As for `Cc1noc(C)c1S(=O)(=O)N(C)C[C@H]1Oc2ccc(NC(=O)Cc3ccccc3)cc2CC(=O)N([C@@H](C)CO)C[C@H]1C`, the reporter increase was 6.49% (inactive).
As for `O=C(Nc1nnc(-c2ccc(Cl)cc2)o1)c1ccccc1Br`, the reporter increase was 17.7% (inactive).
Take `C/C=C/c1ccc([C@@H]2[C@@H](CN(C)C(C)=O)N(C(=O)C3CC3)[C@H]2CO)cc1`: the reporter increase is -1.72% (inactive).
Under `COc1ccc(NC(=O)N(C)C[C@@H]2OCCCC[C@H](C)Oc3ccc(NS(=O)(=O)c4cn(C)cn4)cc3C(=O)N([C@@H](C)CO)C[C@@H]2C)cc1` stands 1.74% (inactive); under `O=C(Nc1ccccc1)N1CCN(Cc2ccccc2)CC1`, 40.2% (active).
For `COc1cc(NC(=O)CCNC(=O)Cn2ccc3ccccc3c2=O)cc(OC)c1OC` the value was 52.2% (active).
For the molecule `COc1ccc(CCNC(=O)c2cc(-c3ccc4c(c3)OCO4)on2)cc1OC`, the reporter increase was 0.657% (inactive).
For `CN(C(=O)CSc1nnnn1-c1ccccc1)C1CCCCC1` the value was 22.5% (inactive).
With `CO[C@@H]1CN(C)C(=O)c2cc(NC(=O)C3CCCCC3)ccc2OC[C@@H](C)N(C(=O)Nc2ccc(C(F)(F)F)cc2)C[C@H]1C`, the reporter increase is 9.31% (inactive).
For `CCOC(=O)C1(Cc2cccc(OC)c2)CCCN(C(=O)CCSC)C1` (stereo not given) the value was 51.6% (active).
For `Cc1cc(NC(=O)c2cc3ccccc3o2)no1` the value was 20.5% (inactive); for `CO[C@H]1CN(C)C(=O)c2cc(NC(=O)Nc3ccccc3)ccc2OC[C@@H](C)N(C(=O)Nc2c(C)noc2C)C[C@@H]1C`, 3.56% (inactive).
As to `CN(C(=O)COC(=O)c1cc(=O)[nH]c2ccccc12)C1CCCCC1`, the reporter increase was 59.3% (active).
Under `COc1ccc(CNc2ncnc3ccccc23)cc1` stands -11.7% (inactive); under `C[C@@H](NC(=O)C[C@H]1CC[C@H](NS(=O)(=O)c2cccc(F)c2)[C@H](CO)O1)c1ccccc1`, -2.73% (inactive); under `COC(=O)C[C@@H]1CC[C@@H]2[C@@H](COc3ccc(NC(=O)C4CCOCC4)cc3C(=O)N2C)O1`, 1.18% (inactive).
For `COc1ccc(NC(=O)N2C[C@H](O)COC[C@@H]3O[C@@H](CC(=O)NCc4ccccc4OC)CC[C@H]32)cc1` the value was 2.12% (inactive).
As for `COC(=O)c1sccc1N/N=C(\C)c1ccc(F)c(Cl)c1`, the reporter increase is 11.8% (inactive).
Under `N=c1c2c3c(sc2nc2n1CCCCC2)CCCC3` stands 24.2% (inactive); under `CCOC(=O)c1c(-c2ccc(-c3ccccc3)cc2)csc1NC(=O)CCC(=O)O`, -6.99% (inactive).
Under `O=C(O)C[C@@H]1C[C@@H]2c3cc(NC(=O)Nc4ccccc4)ccc3O[C@@H]2[C@H](CO)O1` stands 2.21% (inactive); under `Cc1csc2nc(COC(=O)c3cccc(N(C)C)c3)cc(=O)n12`, 82.1% (active).
For `COc1ccc(C=C(C#N)C#N)c(CSc2ccccn2)c1` the value was -8.92% (inactive); for `COCCCNC(=O)COc1cc(C)c(Cl)c(C)c1`, 4.32% (inactive).
`O=C(Nc1ccccc1)c1ccc2nsnc2c1`: the reporter increase was 28.4% (inactive).
For `CCOC(=O)C1CCCN(C(=O)c2cncc(Br)c2)C1` (stereo not given) the value was -6.09% (inactive); for `O=C(c1ccco1)N1CCN(c2cccc(Cl)c2)CC1`, 45.4% (active); for `CC(C)(c1ccccc1)c1ccc(OCCN2CCCC2)cc1`, -18.8% (inactive).
Take `CCN1CCN(C(=O)CSc2ccc(C)cc2)CC1`: the reporter increase was 31% (inactive).
For `C/C=C/c1ccc([C@H]2[C@@H](C#N)N(C(=O)CN3CCOCC3)[C@@H]2CO)cc1`, the reporter increase was -3.67% (inactive).
Under `O=C(C[C@@H]1CC[C@@H]2[C@H](COC[C@H](O)CN2Cc2cccc(C(F)(F)F)c2)O1)NCc1ccc(F)cc1` stands -1.09% (inactive); under `C[C@@H]1CN([C@@H](C)CO)C(=O)c2cccc(N(C)C)c2O[C@@H]1CN(C)S(=O)(=O)c1ccccc1`, 0.064% (inactive); under `C[C@H](CO)N1C[C@H](C)[C@H](CN(C)Cc2ccc(C(F)(F)F)cc2)Oc2ccc(NC(=O)CCCCCC(=O)Nc3ccccc3N)cc2CC1=O`, -12.1% (inactive).
Under `Cc1ccc2nc(N3CCN(C(=O)c4ccco4)CC3)sc2c1` stands 54.6% (active).
Under `O=C(Cc1ccccn1)N1[C@@H]2CNc3ccccc3[C@@H]2[C@@H]1CO` stands -1.83% (inactive).
Regarding `CCOC(=O)c1ccccc1CN1C(=O)c2ccccc2S1(=O)=O`, the reporter increase was 0.163% (inactive).
Under `C[C@@H]1CN([C@@H](C)CO)C(=O)Cc2cc(NS(=O)(=O)c3ccc(F)cc3)ccc2O[C@@H]1CN(C)S(=O)(=O)c1cccs1` stands 4.77% (inactive); under `O=C(C[C@@H]1C[C@@H]2c3cc(NC(=O)C4CCC4)ccc3O[C@@H]2[C@@H](CO)O1)NCCN1CCCCC1`, 1.69% (inactive); under `C[C@H](CO)N1C[C@H](C)[C@H](CN(C)C(=O)CCC(F)(F)F)OCCCC[C@H](C)Oc2ccc(NS(=O)(=O)c3ccc(F)cc3)cc2C1=O`, -0.446% (inactive).
With `Nc1cc(N)nc(SCc2cccc(F)c2)n1`, the reporter increase was 65% (active).
`Cc1cccc(NC(=O)c2ccc3ccccc3n2)n1`: the reporter increase is 25.2% (inactive).
Under `O=C(Nc1ccc(Cl)cc1)c1csc([C@@H]2O[C@H](CO)[C@H](O)[C@H](O)[C@H]2O)n1` stands -3.58% (inactive).
Under `Cc1csc(NC(=O)C2=COCCO2)n1` stands 39.3% (inactive).
Consider `COc1cccc(NC(=O)CSc2nnc(Cc3ccc(OC)c(OC)c3)o2)c1`, for which the reporter increase was -6.14% (inactive).
Take `COc1ccc(NC(=O)N(C)C[C@H]2OCCCC[C@H](C)Oc3ccc(NS(C)(=O)=O)cc3C(=O)N([C@H](C)CO)C[C@@H]2C)cc1`: the reporter increase is 3.29% (inactive).
For `Cc1ccccc1S(=O)(=O)NCC[C@@H]1CC[C@H](NC(=O)C2CCCCC2)[C@@H](CO)O1`, the reporter increase is 4.09% (inactive).
Take `CCC(=O)N1C[C@@H](C)[C@H](OC)CN(C)C(=O)c2ccc(NC(=O)Nc3ccccc3)cc2OC[C@@H]1C`: the reporter increase was -0.74% (inactive).
For `COCC(=O)Nc1ccc2c(c1)OC[C@H](C)N(C(=O)c1ccccn1)C[C@@H](C)[C@H](OC)CN(C)C2=O` the value was -4.41% (inactive); for `COCCNC(=O)[C@@H]1[C@@H](CO)[C@@H]2Cn3c(ccc(-c4ccccc4F)c3=O)[C@@H]2N1C(=O)C1CC1`, 2.48% (inactive).
For `NNC(=O)C1CCCn2c1nc1sc3c(c1c2=O)CCCC3` (stereo not given) the value was 2.26% (inactive).
